Compound activity: PubChem BioAssay, National Center for Advancing Translational Sciences (NCATS)
HT1080 IDH1KD tx: qHTS for induction of synthetic lethality in tumor cells producing 2HG: qHTS for the HT-1080-IDH1KD cell line. 360,000 compounds, 2% hits. AID 686971, 2013. Potency, µM (titrated, usually from 46.1 µM), for inactives: at the top dose activity, negative = toxicity, hits mostly cytotoxic. HT-1080 IDH1 knockdown viability, ATP luminescence, 48 h;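 also: 0% = DMSO wells and -100% = cell-free medium wells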
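In this qHTS, HT-1080 cells depleted of IDH1 are exposed for 48 h at 37 °C to compound titrations. Toxicity is scored from CellTiter-Glo luminescence, with DMSO as full viability and medium alone as none.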
HT1080NT lethal: qHTS for induction of synthetic lethality in tumor cells producing 2HG: qHTS for the HT-1080-NT fibrosarcoma cell line | HT-1080-NT fibrosarcoma viability, CellTiter-Glo ATP luminescence, 48 h | Potency, µM (doses to about 46.1 µM), for inactives: at the top dose activity, negative = less viability, usual class: cytotoxic | 360,000 compounds, 1.6% hits;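 also: NT is the 2HG producing partner of a matched IDH1 knockdown line; 0% = DMSO-treated cells and -100% = media-only wells without cells; nearly all actives have a fitted effect of over 55% in size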
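A 48-hour cytotoxicity screen used HT-1080-NT cells plated 2 hours before compound delivery. ATP-based CellTiter-Glo luminescence measured viability, normalized to DMSO and no-cell controls.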
KB-3-1 tox: qHTS assay for MDR1-selective chemotherapeutics: Primary screen using the parental adenocarcinoma cell KB-3-1 | KB-3-1 viability, CellTiter-Glo ATP luminescence, 72 h | Potency, µM (doses to about 46.1 µM), actives largely listed as cytotoxic | 400,000 compounds, 1.4% hits; also: nearly all actives have a fitted effect of over 60% in size
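Parental KB-3-1 adenocarcinoma cells in phenol-red-free DMEM with 10% FBS were pin-treated with compounds at several concentrations, incubated 72 h at 37 °C, and viability read by CellTiter-Glo luminescence; concentration-effect curves were fitted after normalization.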
KB-V1 MDR tox: qHTS assay for MDR1-selective chemotherapeutics: Primary screen using the drug-selected MDR subline cells KB-V1; KB-V1 MDR cells viability, CellTiter-Glo, 72 h; Potency, µM (top dose mostly 46.1 µM), usual class: cytotoxic; 400,000 compounds, 3.4% hits; AID 1347076, 2019; also: nearly all actives have a fitted effect of over 60% in size
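KB-V1 MDR subline cells in DMEM (phenol-red free, 10% FBS) exposed to compounds in qHTS concentration series for 72 h at 37 degrees C. Viability read by CellTiter-Glo luminescence; concentration-effect curves fitted after normalization and correction.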
Numbers without * were called inactive; i = inactive; ? = inconclusive; nt = no result shown; [ ] = another dose, or the depositor's remark. This is a sample that favours compounds with a hit; in the whole collection about 5.7% have one here. Calls follow the shape of the dose curve; as a rule, active = well fitted curve in the direction sought with a large enough effect; inconclusive = small, poorly fitted or top-dose-only effect, or another doubt; inactive = no such curve, though single readings can be large; an effect the other way counts as inactive or inconclusive. Unless noted, % is scaled to controls: 0 for no effect and ±100 for the full control effect; potency is read from the fitted curve at half-maximal effect.

SMILES	HT1080 IDH1KD tx	HT1080NT lethal	KB-3-1 tox	KB-V1 MDR tox
CCOc1cc(/C=N/NC(=O)N/N=C/c2ccc(O)c(OCC)c2)ccc1O	2.6µM*	1.8µM*	6.5µM*	i
OC(COC(c1ccccc1)c1ccccc1)CN1CCc2ccccc2C1 (stereo unspecified)	?	-30%	i	?
CCCCNC(=O)CSc1nc2ccccc2nc1Cc1ccc(Cl)cc1	nt	nt	i	i
C(COC1CC2CC1C1C2CC2OC21)OC1CC2CC1C1C2CC2OC21 (stereo unspecified)	-7%	-7%	i	21µM*
O=C(c1cc(N2C(=O)C3C4CCC(C4)C3C2=O)ccc1Cl)N1CCN(c2ccccc2)CC1 (stereo unspecified)	1%	-11%	i	3.3µM*
CC(=O)NC/C(C)=N\Nc1ccc([N+](=O)[O-])cc1	3.7µM*	4.6µM*	?	i
CCn1c(SCC(=O)c2[nH]c(C)c(C(C)=O)c2C)nnc1-c1cccs1	-10%	-2%	?	2.6µM*
COc1ccc(CC(=O)Nc2ccc(-c3cn4ccc(C)cc4n3)cc2)cc1	?	15µM*	i	?
CNc1nc(C)c(C(=O)OCc2ccccc2)s1	0%	3%	i	21µM*
Cc1cccc(C)c1Nc1c(-c2ccccc2Cl)nc2cnccn12	nt	nt	i	?
Cc1ccc(Nc2c(-c3ccc(N(C)C)cc3)nc3ccccn23)cc1	nt	nt	i	i
COc1cccc(-c2nn(C)c3sc(C(=O)NCCCN(C)Cc4ccccc4)cc23)c1	18µM*	18µM*	?	i
CCOC(=O)c1c(C)[nH]c(C(=O)COC(=O)C2CC(=O)N(Cc3ccccc3)C2)c1C (stereo unspecified)	10%	10%	i	3.3µM*
Cc1ccc(C=Cc2ccccn2)cc1	13%	19%	i	i
COc1cccc(CNC(=O)CSc2ccc(-c3sc(-c4ccccc4)nc3C)nn2)c1	nt	nt	i	?
COc1ccc(C=C2CS(=O)(=O)CC(=Cc3ccc(OC)cc3)C2=O)cc1	3.7µM*	?	?	?
Cc1[nH]c2ccccc2c1/C=N/NC(=O)c1ccccc1	-2%	3%	i	i
N#CC1=C(N)Oc2cc3ccccc3cc2C1c1cccs1 (stereo unspecified)	?	?	10µM*	i
c1ccc(Nc2nc(-c3ccccc3)c(-c3ccccc3)s2)cc1	?	-28%	nt	nt
COc1ccccc1N1CCN(C(=O)CSc2ncnc3scc(-c4ccccc4)c23)CC1	-14%	-8%	?	?
N#CC1(NC(=O)CN2C(=O)c3ccccc3C2=O)CCCCC1	-3%	-21%	i	i
O=C(c1ccc(N2CCCCC2)c([N+](=O)[O-])c1)N1CCN(S(=O)(=O)c2ccccc2)CC1	-5%	2%	i	i
CCC(c1nnnn1Cc1ccccc1)N(Cc1ccccc1)Cc1cc2cc(C)ccc2[nH]c1=O (stereo unspecified)	nt	nt	i	i
CCOc1ccc(-n2c(=O)c3c(C)c(C)sc3n(CC(=O)NCCc3ccccc3)c2=O)cc1	nt	nt	i	i
COc1ccc(Cl)cc1NC(=O)NCCn1c(=O)oc2ccc(C)cc21	nt	nt	i	i
SMILES	HT1080 IDH1KD tx	HT1080NT lethal	KB-3-1 tox	KB-V1 MDR tox
CC1(C)CC[C@]2(C(=O)n3ccnc3)CC[C@]3(C)[C@H](C(=O)C=C4[C@@]5(C)C=C(C#N)C(=O)C(C)(C)[C@@H]5CC[C@]43C)[C@@H]2C1	3.7µM*	4.1µM*	?	?
COc1ccc(-n2nnnc2-c2ccccc2)cc1	?	5.6µM*	6.5µM*	9.2µM*
CCOCCc1nnc(NC(=O)C(=O)c2cc(C)n(-c3ccc(C)cc3C)c2C)s1	nt	nt	i	i
O=C(C[n+]1ccccc1Cl)c1ccc(O)c(O)c1	nt	nt	?	i
CCCOc1ccc(N2C(=O)CC(N3CCN(c4nc5ccccc5s4)CC3)C2=O)cc1 (stereo unspecified)	-1%	0%	i	i
CCN(CC)c1ccc(/C=N/NC(=O)c2ccc3nc[nH]c3c2)c(O)c1	2.1µM*	?	?	i
CCC(C)(C)NS(=O)(=O)c1cc(-c2cc(C)no2)ccc1C	nt	nt	i	i
COc1ccc(CN(C)Cc2nc(Cc3cccc(F)c3)no2)c2cccnc12	-26%	-7%	?	1.8µM*
CCC(CC)C(=O)Nc1cccc(C(=O)c2ccccc2)c1	2%	-8%	i	9.2µM*
Cc1ccc2c(c1)C1CN(C)CCC1N2Sc1ccccc1[N+](=O)[O-] (stereo unspecified)	?	16µM*	i	i
Cc1nnc(N2CCCC(C(=O)Nc3cccc(C(F)(F)F)c3)C2)c2nn(-c3ccccc3)c(C)c12 (stereo unspecified)	nt	nt	i	i
CCCCCc1cc[n+](CC(=O)c2ccccc2)cc1	nt	nt	i	i
CCOCCCNC(=O)C1CCCN(Cc2nc(-c3ccc(CC)cc3)oc2C)C1 (stereo unspecified)	nt	nt	i	i
Cc1ccc2cc(C3C(C#N)=C(N)Oc4c3ccc3cccnc43)c(=O)[nH]c2c1 (stereo unspecified)	?	11µM*	i	i
CCCCN(C)C(=O)c1ccc(Nc2nc(C(N)Cc3ccccc3)cs2)nc1 (stereo unspecified)	-27%	23µM*	i	i
Cc1cc(C)c(OCC(=O)Nc2ccccc2N2CCCCC2)c(C)c1	-14%	-3%	i	16µM*
COc1cccc(C2CC(=O)Nc3c2c(=O)nc2c(C)cccn32)c1OC (stereo unspecified)	nt	nt	i	?
Cc1ccc(/C=N/n2c(C)nc3ccccc3c2=O)o1	12%	1%	i	i
C#Cc1cccc(Nc2nc(NCCOC)nc3ccsc23)c1	?	?	i	i
COc1ccc(S(=O)(=O)N(C)CC(=O)Nc2ccccc2C(F)(F)F)cc1	0%	6%	i	i
COC(=O)c1ccccc1NC(=O)NCCc1c(C)nn(C)c1C	nt	nt	i	i
O=C(Nc1sc2c(c1C(=O)O)CCC2)c1cccs1	0%	-1%	?	23µM*
CCC(=O)NC(c1ccccc1OC)c1ccc2cccnc2c1O (stereo unspecified)	0.5µM*	0.79µM*	10µM*	?
COc1ccc(-c2cn3nc(N4CCCC(C(=O)NCc5ccccc5OC)C4)sc3n2)cc1 (stereo unspecified)	nt	nt	i	i
CCC(COC(=O)Nc1cccc(C)c1)NC(=O)OCC(C)C (stereo unspecified)	6%	11%	i	3.7µM*
COc1ccc(NC(=O)c2ccccc2SC)cc1	25%	10%	i	i
CC(C)C1C(=O)N(Cc2cn(CCC3OCCCO3)nn2)CCS(=O)(=O)N1Cc1ccc(-c2ccc(Cl)c(Cl)c2)cc1 (stereo unspecified)	?	16µM*	?	?
COc1ccccc1-c1nn2c(-c3ccco3)nnc2s1	-17%	-3%	i	10µM*
O=C(NCCc1ccc(Cl)cc1)C1COc2ccccc2C1 (stereo unspecified)	nt	nt	i	i
